# Assay results as given in publication PMC7862700, “An all-to-all approach to the identification of sequence-specific readers for epigenetic DNA modifications on cytosine”.
# What was measured:
# Test in all cases: DAPPL (digital affinity profiling via proximity ligation, sequencing); 10 mM Tris-HCl pH 7.5, 50 mM NaCl, 1 mM DTT, 4% glycerol, room temperature, 30 min; GST-TFs on glutathione beads, 16-mer random dsDNA library, 0.1% formaldehyde crosslink after washing; high values mean tight binding
# FEV = molecular target: T1, FEV (Homo sapiens, UniProt Q99581 1-238); conditions: protein: recombinant; tags: N-terminal GST; dsDNA, one strand shown
# T1 sequence: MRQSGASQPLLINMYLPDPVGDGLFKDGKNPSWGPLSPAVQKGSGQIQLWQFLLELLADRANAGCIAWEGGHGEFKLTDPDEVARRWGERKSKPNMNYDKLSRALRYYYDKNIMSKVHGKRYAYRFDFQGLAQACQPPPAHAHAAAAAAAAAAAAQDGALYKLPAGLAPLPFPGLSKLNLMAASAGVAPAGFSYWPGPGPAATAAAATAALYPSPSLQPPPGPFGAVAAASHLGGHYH
# Summary of the method: (§1)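 Each value of binding signal is a hexamer's read frequency for a factor divided by the same hexamer's frequency in the tag-only sample. Barcoded, bead-captured GST fusions of human transcription factors made in yeast were pooled with that sample and incubated with 200 nmole of a random double-stranded 16-mer DNA library in Tris/NaCl/DTT/glycerol buffer at room temperature for 30 min. Washing, 0.1% formaldehyde crosslinking, proximity ligation, PCR and Illumina NextSeq500 sequencing followed.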
# ETV5 = ETV5 (Homo sapiens, UniProt P41161 1-510); conditions: protein: recombinant; tags: N-terminal GST; dsDNA, one strand shown
# Summary of the method: as §1
# HSF1 = HSF1 (Homo sapiens, UniProt Q00613 1-529); conditions: protein: recombinant; tags: N-terminal GST; chain copies: 3; dsDNA, one strand shown
# Summary of the method: as §1
# SPIC = molecular target: T2, SPIC (Homo sapiens, UniProt Q8N5J4 1-248); conditions: protein: recombinant; tags: N-terminal GST; dsDNA, one strand shown
# T2 sequence: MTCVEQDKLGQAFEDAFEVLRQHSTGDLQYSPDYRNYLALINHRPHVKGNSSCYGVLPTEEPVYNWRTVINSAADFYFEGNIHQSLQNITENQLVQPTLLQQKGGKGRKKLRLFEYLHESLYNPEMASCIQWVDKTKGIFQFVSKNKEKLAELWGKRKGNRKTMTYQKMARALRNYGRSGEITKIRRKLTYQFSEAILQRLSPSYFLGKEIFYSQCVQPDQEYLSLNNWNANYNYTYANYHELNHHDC
# Summary of the method: as §1
# ELF4 = ELF4 (Homo sapiens, UniProt Q99607 1-663); conditions: protein: recombinant; tags: N-terminal GST; dsDNA, one strand shown
# Summary of the method: as §1
# ELK4 = molecular target: T3, ELK4 (Homo sapiens, UniProt P28324-2 1-405); conditions: protein: recombinant; tags: N-terminal GST; dsDNA, one strand shown
# T3 sequence: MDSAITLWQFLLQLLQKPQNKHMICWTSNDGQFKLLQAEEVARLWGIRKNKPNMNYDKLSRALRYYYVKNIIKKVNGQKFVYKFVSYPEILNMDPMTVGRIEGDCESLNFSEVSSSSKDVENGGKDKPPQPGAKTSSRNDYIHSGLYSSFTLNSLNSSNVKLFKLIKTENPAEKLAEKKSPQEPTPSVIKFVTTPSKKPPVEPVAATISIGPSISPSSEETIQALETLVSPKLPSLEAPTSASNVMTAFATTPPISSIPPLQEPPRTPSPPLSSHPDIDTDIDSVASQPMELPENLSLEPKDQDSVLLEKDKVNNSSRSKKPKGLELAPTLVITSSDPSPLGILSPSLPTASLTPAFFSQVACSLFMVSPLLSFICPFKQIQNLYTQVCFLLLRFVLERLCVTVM
# Summary of the method: as §1
# ETV2 = molecular target: T4, ETV2 (Homo sapiens, UniProt O00321 1-342); conditions: protein: recombinant; tags: N-terminal GST; dsDNA, one strand shown
# T4 sequence: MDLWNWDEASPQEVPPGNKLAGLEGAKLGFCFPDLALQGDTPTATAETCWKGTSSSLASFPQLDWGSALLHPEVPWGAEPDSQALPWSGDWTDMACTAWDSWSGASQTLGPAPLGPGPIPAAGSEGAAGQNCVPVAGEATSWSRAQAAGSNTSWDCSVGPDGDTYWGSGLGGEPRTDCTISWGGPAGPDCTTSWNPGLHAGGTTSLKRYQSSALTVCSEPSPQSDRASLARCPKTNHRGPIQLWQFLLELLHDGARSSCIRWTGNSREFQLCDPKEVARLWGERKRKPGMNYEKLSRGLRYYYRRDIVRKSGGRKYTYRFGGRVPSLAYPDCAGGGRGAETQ
# Summary of the method: as §1
# ELF3 = molecular target: T5, ELF3 (Homo sapiens, UniProt P78545 1-371); conditions: protein: recombinant; tags: N-terminal GST; dsDNA, one strand shown
# T5 sequence: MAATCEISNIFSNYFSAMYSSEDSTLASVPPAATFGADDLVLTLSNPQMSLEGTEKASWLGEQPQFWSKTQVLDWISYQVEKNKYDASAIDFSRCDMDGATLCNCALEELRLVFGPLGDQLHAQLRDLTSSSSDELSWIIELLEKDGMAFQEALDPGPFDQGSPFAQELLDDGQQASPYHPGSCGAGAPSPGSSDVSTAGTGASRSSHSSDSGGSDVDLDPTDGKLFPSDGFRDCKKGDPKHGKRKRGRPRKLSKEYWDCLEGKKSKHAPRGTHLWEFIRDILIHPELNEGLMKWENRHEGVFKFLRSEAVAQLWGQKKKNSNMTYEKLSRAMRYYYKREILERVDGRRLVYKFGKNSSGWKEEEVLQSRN
# Summary of the method: as §1
# CRX = CRX (Homo sapiens, UniProt O43186 1-299); conditions: protein: recombinant; tags: N-terminal GST; dsDNA, one strand shown
# Summary of the method: as §1
# ETV1 = ETV1 (Homo sapiens, UniProt P50549 1-477); conditions: protein: recombinant; tags: N-terminal GST; dsDNA, one strand shown
# Summary of the method: as §1
# ERF = molecular target: T6, ERF (Homo sapiens, UniProt P50548 1-548); conditions: protein: recombinant; tags: N-terminal GST; dsDNA, one strand shown
# T6 sequence: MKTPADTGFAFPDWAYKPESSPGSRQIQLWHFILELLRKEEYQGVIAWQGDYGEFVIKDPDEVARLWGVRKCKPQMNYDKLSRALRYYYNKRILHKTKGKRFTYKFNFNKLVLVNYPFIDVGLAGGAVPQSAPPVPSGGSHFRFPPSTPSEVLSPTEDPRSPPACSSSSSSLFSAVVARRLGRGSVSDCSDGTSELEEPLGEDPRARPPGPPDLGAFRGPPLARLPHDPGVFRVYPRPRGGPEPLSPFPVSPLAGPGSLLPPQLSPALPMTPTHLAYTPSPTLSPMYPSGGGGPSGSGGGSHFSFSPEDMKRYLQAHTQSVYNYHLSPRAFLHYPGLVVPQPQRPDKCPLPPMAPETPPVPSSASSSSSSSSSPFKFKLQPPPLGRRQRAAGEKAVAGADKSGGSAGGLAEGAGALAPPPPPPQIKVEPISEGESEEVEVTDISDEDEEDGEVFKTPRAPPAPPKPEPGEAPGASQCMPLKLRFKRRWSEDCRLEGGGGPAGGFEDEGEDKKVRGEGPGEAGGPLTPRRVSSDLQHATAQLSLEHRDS
# Summary of the method: as §1
# ETV3L = molecular target: T7, ETV3L (Homo sapiens, UniProt Q6ZN32 1-361); conditions: protein: recombinant; tags: N-terminal GST; dsDNA, one strand shown
# T7 sequence: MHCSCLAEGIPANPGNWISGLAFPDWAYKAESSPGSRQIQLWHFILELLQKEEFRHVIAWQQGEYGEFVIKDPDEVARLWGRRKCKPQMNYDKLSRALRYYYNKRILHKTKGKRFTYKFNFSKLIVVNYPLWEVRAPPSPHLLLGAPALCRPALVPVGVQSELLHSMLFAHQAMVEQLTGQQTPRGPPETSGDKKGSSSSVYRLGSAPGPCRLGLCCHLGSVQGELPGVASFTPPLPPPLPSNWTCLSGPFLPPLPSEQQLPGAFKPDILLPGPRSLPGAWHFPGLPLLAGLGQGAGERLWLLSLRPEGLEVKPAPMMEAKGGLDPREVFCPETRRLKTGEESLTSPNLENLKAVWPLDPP
# Summary of the method: as §1
# ETS2 = molecular target: T8, ETS2 (Homo sapiens, UniProt P15036 1-469); conditions: protein: recombinant; tags: N-terminal GST; dsDNA, one strand shown
# T8 sequence: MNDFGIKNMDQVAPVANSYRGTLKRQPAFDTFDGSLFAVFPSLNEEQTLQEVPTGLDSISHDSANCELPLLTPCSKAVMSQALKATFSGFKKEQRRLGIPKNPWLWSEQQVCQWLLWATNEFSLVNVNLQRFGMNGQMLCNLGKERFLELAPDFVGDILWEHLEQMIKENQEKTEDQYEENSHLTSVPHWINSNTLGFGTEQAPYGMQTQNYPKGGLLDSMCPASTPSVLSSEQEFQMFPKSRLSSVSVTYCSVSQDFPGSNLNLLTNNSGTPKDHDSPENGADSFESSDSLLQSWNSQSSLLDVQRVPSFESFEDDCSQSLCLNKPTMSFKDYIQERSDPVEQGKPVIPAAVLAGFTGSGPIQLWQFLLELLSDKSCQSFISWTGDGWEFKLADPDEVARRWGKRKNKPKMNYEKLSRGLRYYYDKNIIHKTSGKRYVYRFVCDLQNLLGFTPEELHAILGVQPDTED
# Summary of the method: as §1
# SPDEF = molecular target: T9, SPDEF (Homo sapiens, UniProt O95238 1-335); conditions: protein: recombinant; tags: N-terminal GST; dsDNA, one strand shown
# T9 sequence: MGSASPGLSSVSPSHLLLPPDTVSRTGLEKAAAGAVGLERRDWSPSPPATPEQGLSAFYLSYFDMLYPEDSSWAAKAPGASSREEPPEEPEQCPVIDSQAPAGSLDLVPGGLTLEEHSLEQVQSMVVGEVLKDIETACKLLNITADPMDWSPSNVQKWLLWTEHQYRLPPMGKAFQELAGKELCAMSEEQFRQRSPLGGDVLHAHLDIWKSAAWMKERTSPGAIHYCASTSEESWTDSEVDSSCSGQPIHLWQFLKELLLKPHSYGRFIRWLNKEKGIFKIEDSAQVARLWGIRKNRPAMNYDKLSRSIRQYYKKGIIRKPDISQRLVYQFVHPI
# Summary of the method: as §1
# ETV7 = molecular target: T10, ETV7 (Homo sapiens, UniProt Q9Y603 1-341); conditions: protein: recombinant; tags: N-terminal GST; dsDNA, one strand shown
# T10 sequence: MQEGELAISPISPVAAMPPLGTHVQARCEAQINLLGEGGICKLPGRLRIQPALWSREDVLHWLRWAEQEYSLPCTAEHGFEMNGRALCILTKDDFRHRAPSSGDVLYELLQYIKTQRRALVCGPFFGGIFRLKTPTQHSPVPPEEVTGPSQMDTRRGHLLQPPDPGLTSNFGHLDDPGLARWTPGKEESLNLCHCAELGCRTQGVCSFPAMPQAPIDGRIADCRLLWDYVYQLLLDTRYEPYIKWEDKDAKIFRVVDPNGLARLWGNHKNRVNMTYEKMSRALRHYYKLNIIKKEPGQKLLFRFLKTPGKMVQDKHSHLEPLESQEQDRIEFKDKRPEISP
# Summary of the method: as §1
# ELF5 = molecular target: T11, ELF5 (Homo sapiens, UniProt Q9UKW6-2 1-255); conditions: protein: recombinant; tags: N-terminal GST; dsDNA, one strand shown
# T11 sequence: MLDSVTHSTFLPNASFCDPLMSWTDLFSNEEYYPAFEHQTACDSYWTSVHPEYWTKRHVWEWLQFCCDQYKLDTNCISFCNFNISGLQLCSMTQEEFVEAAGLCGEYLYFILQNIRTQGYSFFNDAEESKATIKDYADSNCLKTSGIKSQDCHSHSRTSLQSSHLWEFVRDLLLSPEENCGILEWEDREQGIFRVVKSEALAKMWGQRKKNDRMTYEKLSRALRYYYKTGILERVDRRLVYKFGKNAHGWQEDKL
# Summary of the method: as §1
# ETV3 = molecular target: T12, ETV3 (Homo sapiens, UniProt P41162-2 1-143); conditions: protein: recombinant; tags: N-terminal GST; dsDNA, one strand shown
# T12 sequence: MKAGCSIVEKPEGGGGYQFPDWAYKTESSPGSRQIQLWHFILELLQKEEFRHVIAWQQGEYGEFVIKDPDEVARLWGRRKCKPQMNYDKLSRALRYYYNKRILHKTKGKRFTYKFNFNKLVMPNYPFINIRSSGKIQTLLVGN
# Summary of the method: as §1
# ETV6 = ETV6 (Homo sapiens, UniProt P41212 1-452); conditions: protein: recombinant; tags: N-terminal GST; dsDNA, one strand shown
# Summary of the method: as §1
# Chain of CRX (O43186 whole entry): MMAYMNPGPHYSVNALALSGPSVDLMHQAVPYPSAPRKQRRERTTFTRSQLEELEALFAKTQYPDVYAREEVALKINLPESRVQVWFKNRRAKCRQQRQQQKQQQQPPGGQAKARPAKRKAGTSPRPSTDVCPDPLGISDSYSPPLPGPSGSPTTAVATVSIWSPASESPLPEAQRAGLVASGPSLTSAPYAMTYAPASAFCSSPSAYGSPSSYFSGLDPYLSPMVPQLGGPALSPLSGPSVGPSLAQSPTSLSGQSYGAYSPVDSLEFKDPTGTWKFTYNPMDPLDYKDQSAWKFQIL
# Chain of ETV6 (P41212 whole entry): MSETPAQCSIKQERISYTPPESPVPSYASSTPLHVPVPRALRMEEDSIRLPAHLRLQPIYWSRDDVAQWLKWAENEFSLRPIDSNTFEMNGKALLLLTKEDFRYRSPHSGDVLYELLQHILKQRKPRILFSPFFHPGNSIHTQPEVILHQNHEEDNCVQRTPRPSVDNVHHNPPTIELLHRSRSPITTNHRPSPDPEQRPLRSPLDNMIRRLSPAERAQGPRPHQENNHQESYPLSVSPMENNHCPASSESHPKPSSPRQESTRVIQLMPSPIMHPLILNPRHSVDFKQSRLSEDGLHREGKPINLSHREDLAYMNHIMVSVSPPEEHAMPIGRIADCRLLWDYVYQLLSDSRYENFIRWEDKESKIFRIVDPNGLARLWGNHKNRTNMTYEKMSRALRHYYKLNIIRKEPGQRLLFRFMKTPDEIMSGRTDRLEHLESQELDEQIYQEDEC
# Chain of ETV5 (P41161 whole entry): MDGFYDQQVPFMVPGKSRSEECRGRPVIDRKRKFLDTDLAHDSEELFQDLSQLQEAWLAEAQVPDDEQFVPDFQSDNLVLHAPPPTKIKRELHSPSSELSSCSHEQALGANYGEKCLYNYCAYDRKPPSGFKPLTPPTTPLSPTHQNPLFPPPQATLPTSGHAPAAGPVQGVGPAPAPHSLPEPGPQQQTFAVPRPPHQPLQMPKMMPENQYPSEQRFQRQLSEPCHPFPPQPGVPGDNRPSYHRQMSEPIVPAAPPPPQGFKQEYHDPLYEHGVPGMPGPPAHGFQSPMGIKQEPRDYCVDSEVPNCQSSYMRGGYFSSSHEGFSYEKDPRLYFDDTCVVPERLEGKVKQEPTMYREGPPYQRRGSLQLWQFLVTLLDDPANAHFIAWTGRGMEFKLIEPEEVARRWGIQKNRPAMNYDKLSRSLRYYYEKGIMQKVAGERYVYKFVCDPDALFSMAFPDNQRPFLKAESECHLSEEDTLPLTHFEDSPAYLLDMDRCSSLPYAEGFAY
# Chain of HSF1 (Q00613 whole entry): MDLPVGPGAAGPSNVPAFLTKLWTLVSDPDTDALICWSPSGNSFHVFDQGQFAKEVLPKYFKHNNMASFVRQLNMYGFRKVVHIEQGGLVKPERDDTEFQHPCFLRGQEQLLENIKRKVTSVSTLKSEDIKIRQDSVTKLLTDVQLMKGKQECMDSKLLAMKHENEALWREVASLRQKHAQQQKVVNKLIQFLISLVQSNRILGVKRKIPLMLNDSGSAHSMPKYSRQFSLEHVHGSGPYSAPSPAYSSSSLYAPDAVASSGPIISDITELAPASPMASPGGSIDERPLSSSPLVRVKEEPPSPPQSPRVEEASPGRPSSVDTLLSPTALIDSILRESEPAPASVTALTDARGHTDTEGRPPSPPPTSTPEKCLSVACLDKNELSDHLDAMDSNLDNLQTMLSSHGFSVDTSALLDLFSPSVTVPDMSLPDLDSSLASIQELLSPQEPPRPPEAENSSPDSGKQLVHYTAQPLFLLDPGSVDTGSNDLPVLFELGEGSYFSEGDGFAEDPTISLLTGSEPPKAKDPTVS
# Chain of ETV1 (P50549 whole entry): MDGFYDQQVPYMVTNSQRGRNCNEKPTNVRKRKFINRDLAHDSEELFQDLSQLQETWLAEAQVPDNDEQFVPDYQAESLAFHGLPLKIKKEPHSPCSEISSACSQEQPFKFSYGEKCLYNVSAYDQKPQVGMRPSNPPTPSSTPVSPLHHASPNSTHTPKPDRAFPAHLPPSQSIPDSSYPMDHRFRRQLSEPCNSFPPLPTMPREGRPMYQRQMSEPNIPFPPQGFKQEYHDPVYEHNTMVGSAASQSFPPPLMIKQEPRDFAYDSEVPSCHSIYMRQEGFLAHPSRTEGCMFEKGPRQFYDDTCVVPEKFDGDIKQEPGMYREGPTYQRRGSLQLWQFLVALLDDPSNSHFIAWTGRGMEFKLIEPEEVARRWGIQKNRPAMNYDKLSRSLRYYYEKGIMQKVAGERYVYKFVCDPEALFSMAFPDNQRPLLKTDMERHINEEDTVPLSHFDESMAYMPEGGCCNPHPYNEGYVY
# Chain of ELF4 (Q99607 whole entry): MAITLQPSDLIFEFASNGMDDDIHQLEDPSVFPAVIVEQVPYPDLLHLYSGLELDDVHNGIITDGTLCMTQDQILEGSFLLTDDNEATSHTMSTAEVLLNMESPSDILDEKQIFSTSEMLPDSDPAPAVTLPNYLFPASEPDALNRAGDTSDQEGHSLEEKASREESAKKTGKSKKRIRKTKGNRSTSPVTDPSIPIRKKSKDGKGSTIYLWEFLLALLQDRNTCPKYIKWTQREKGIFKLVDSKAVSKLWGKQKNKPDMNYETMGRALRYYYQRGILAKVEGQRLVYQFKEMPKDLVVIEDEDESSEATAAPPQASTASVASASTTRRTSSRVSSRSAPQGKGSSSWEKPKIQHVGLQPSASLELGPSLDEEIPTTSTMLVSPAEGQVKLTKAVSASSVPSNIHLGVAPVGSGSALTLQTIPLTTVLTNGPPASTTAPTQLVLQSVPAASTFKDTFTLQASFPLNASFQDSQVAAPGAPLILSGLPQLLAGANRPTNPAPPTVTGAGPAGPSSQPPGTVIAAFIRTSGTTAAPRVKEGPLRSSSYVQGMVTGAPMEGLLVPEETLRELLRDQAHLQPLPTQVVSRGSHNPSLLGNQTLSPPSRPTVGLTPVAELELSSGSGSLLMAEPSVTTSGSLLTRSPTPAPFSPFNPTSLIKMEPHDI
sequence,measurement,setting,value
TTACTT,binding signal,FEV,"1.55 fold enrichment (6-mer frequency, TF over GST control)"
same,binding signal,ETV5,"1.53 fold enrichment (6-mer frequency, TF over GST control)"
same,binding signal,HSF1,"1.41 fold enrichment (6-mer frequency, TF over GST control)"
same,binding signal,SPIC,"1.33 fold enrichment (6-mer frequency, TF over GST control)"
same,binding signal,ELF4,"1.46 fold enrichment (6-mer frequency, TF over GST control)"
same,binding signal,ELK4,"1.33 fold enrichment (6-mer frequency, TF over GST control)"
same,binding signal,ETV2,"1.66 fold enrichment (6-mer frequency, TF over GST control)"
same,binding signal,ELF3,"1.75 fold enrichment (6-mer frequency, TF over GST control)"
same,binding signal,CRX,"1.95 fold enrichment (6-mer frequency, TF over GST control)"
same,binding signal,ETV1,"1.55 fold enrichment (6-mer frequency, TF over GST control)"
same,binding signal,ERF,"1.49 fold enrichment (6-mer frequency, TF over GST control)"
same,binding signal,ETV3L,"1.37 fold enrichment (6-mer frequency, TF over GST control)"
same,binding signal,ETS2,"1.48 fold enrichment (6-mer frequency, TF over GST control)"
same,binding signal,SPDEF,"1.45 fold enrichment (6-mer frequency, TF over GST control)"
same,binding signal,ETV7,"1.43 fold enrichment (6-mer frequency, TF over GST control)"
same,binding signal,ELF5,"1.54 fold enrichment (6-mer frequency, TF over GST control)"
same,binding signal,ETV3,"1.58 fold enrichment (6-mer frequency, TF over GST control)"
same,binding signal,ETV6,"1.62 fold enrichment (6-mer frequency, TF over GST control)"
